From PubChem BioAssay (NCATS) come the findings set out here.

Assay [1] can be described thus: Drug repurposing screens with cells derived from glioblastoma tumor samples (AID 1345199). Also: nearly all actives have a fitted effect of over 40% in size. Also: potency is read from the fitted curve at half-maximal effect. As to activity, negative = cell killing: % is scaled to controls: 0 for no effect and ±100 for the full control effect. As to conditions: GBM patient neurospheres viability, ATP luminescence, 48 h. Summed up: (§1)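 Primary testing used CD133+ neurospheres from four GBM patients, seven concentrations, 48 h exposure and ATP-based viability; confirmation added three slower-growing patient lines.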
In assay [2] the test system is astro (control astrocytes). The description is as above. As to conditions: viability, ATP luminescence, 48 h; series mostly up to 45.9 µM. A digest of the protocol: as §1
In assay [3] the target is Nuclear receptor subfamily 1 group I member 2 (Rattus norvegicus) (UniProt Q9R1A7). As to the kind of experiment: qHTS assay for small molecule activators of the rat pregnane X receptor (rPXR) signaling pathway (AID 651751; call rule not given here; also: 0% is about no effect). As to conditions: rPXR reporter cells, luciferase (One-Glo), 24 h. (In general: qHTS replaces the single test concentration by a dilution series.)
The nature of assay [4]: qHTS assay for small molecule activators of the human pregnane X receptor (PXR) signaling pathway (AID 720659; call rule not given here; also: 0% is about no effect). Conditions: DPX-2 HepG2 CYP3A4-luciferase, 24 h; series mostly up to 92.3 µM.
Setting [5] is: at 45.9 µM (top of the series), tumour line B.
Setting [6] is: at 45.9 µM (top of the series), tumour line D.
[7] abbreviates: at 46.1 µM (top of the series), tumour line C.
[8] abbreviates: at 21.2 µM (top of the series), tumour line D.

Several values for one entry are separate records, joined by “and”; a condition that tells them apart may be missing. Identical values can stand only once. Unmarked numbers belong to inactive results. Results filed as inconclusive are left out. More than one record can exist for a structure, and the calls need not agree. Activity calls are given as the source filed them. Unless noted, calls follow the shape of the dose curve; as a rule, active = well fitted inhibition curve with a large enough effect; inconclusive = small, poorly fitted or top-dose-only effect; inactive = flat fitted curve, though single readings scatter. Where a SMILES comes first, the peptide text is derived from it. Bridges are numbered along the chain shown (N, C = ends). [ ]: non-standard residue; d: D form. The star is where a group is joined. ξ: configuration not given here. d(aThr) = C[C@@H](O)[C@@H](N)C(=O)O; ξThr(3R) = C[C@@H](O)C(N)C(=O)O; X3 = CC[C@@H](C)CCCCC(=O)*; dDab = NCC[C@@H](N)C(=O)O

Sequence of Nuclear receptor subfamily 1 group I member 2 (Rattus norvegicus) (Q9R1A7 whole entry, looked up): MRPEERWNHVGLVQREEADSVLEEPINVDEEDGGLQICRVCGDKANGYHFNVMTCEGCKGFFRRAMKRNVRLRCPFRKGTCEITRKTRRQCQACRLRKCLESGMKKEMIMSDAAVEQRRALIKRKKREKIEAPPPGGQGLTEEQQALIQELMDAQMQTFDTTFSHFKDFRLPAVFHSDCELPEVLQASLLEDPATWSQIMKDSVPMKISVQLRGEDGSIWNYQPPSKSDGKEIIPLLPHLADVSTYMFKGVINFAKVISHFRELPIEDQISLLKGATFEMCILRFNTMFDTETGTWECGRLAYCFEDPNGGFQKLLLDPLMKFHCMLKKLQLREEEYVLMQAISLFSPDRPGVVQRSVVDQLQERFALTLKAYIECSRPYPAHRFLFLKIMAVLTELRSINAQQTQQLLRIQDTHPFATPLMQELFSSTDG

Consider `O=C(O)Cc1nn(Cc2ccc(Br)cc2F)c(=O)c2ccccc12`, for which the figures for the activity, negative = cell killing in assay [1] (setting [5]) and in assay [1] (setting [6]) were -21.4% and -12.1%, respectively. Moreover, in assay [2], the Potency entry was “inactive”.
Turning to `CC(C)OC(=O)Nc1ccc2nc(-c3cscn3)[nH]c2c1`, the Potency in assay [2] is 2.82 µM (active).
With `C=C1CC[C@H](O)CC1=C/C=C1\CCC[C@]2(C)[C@@H]([C@H](C)CCCC(C)(C)O)CC[C@@H]12`, in assay [2], the Potency was 20 µM (active).
The same measure, in the same setting: the same measure for `C[N@+]12CCCC[C@@H]1CCC(=C(c1cccs1)c1cccs1)C2`: “inactive”.
`CC[C@@H](C)CCCCC(=O)N[C@H](CCN)C(=O)N[C@@H](C(=O)N[C@H](CCN)C(=O)N[C@@H]1CCNC(=O)C([C@@H](C)O)NC(=O)[C@@H](CCN)NC(=O)[C@@H](CCN)NC(=O)[C@@H](CC(C)C)NC(=O)[C@@H](Cc2ccccc2)NC(=O)[C@@H](CCN)NC1=O)[C@@H](C)O` (stereo partly drawn) (X3-[dDab][d(aThr)][dDab][dDab][dDab][dF][dL][dDab][dDab][ξThr(3R)]; lactam 4-C): the activity, negative = cell killing in assay [1] (setting [6]) is -10.3%; in assay [1] (setting [7]) it was 4.35%. Further, the Potency result in assay [2] is “inactive”.
As to `O=C(NNCS(=O)(=O)O)c1ccncc1`, the activity, negative = cell killing is -4.21% in assay [1] (setting [5]) and -67.1% in assay [1] (at 46 µM (top of the series), tumour line A). For the same molecule, the Potency result in assay [2] was “inactive”.
As to `C=Cc1ccc(S(=O)(=O)O)cc1`, the activity, negative = cell killing was -6.14% in assay [1] (setting [5]) and -2.96% in assay [1] (setting [6]). Also, the Potency entry in assay [2] was “inactive”.
On to `Cn1c(=O)c2c(ncn2CCOC(=O)C(C)(C)Oc2ccc(Cl)cc2)n(C)c1=O`, for which the results for the activity, negative = cell killing in assay [1] (setting [5]) and in assay [1] (setting [7]) were -17% and -18.4%, respectively. Further, the Potency entry in assay [2] is “inactive”.
Take `N=C(N)n1cccn1`: the activity, negative = cell killing in assay [1] (setting [5]) is -2.75%. Also, the Potency entry in assay [2] is “inactive”.
`CCCCCCCCCC(=O)NO`: the activity, negative = cell killing in assay [1] (setting [5]) is -14.3%; in assay [1] (setting [7]) it was -21.2% and 7.01%. The Potency result in assay [2] is “inactive”.
`C=C1CC[C@H](O)CC1=C/C=C1\CCC[C@]2(C)[C@@H]([C@H](C)CC[C@@H](O)C(C)(C)O)CC[C@@H]12`: in assay [1] (setting [5]), the activity, negative = cell killing is -20.7%. The Potency in assay [1] (tumour line A) was 8.91 µM (active). The Potency result in assay [2] is “inactive”.
Regarding `CCCCCCCCCc1ccc(OCCOCCO)cc1`, the Potency in assay [2] was 12.6 µM (active).
Still for that read-out and setting: the same measure for `Cc1cc(-c2ccc(N=Nc3c(S(=O)(=O)O)cc4cc(S(=O)(=O)O)cc(N)c4c3O)c(C)c2)ccc1N=Nc1c(S(=O)(=O)O)cc2cc(S(=O)(=O)O)cc(N)c2c1O`: 8.91 µM (active).
For the molecule `Cc1cccc(C)c1NC(=O)C1CCCCN1C` (stereo not drawn), the activity, negative = cell killing in assay [1] (setting [5]) is -7.34%; in assay [1] (setting [7]) it was 2.03%. For the same molecule, the Potency result in assay [2] is “inactive”.
For `CC(C)C[C@H](NC(=O)[C@@H](Cc1c[nH]c2ccccc12)NC(=O)[C@H](Cc1ccc(O)cc1)NC(=O)[C@H](CO)NC(=O)[C@H](Cc1c[nH]c2ccccc12)NC(=O)[C@H](Cc1cnc[nH]1)NC(=O)[C@@H]1CCC(=O)N1)C(=O)N[C@@H](CCCN=C(N)N)C(=O)N1CCC[C@@H]1C(=O)NCC(N)=O`, the results for the activity, negative = cell killing in assay [1] (setting [5]) and in assay [1] (setting [7]) were -6.78% and -22.9%, respectively. The Potency entry in assay [2] is “inactive”.
As to `C=C1C(CCl)(CCl)C2(Cl)C(Cl)C(Cl)C1(Cl)C2(Cl)Cl` (stereo not drawn), the Potency result in assay [2] was “inactive”.
As for `O=C(O[C@H]1CN2CCC1CC2)N1CCc2ccccc2[C@@H]1c1ccccc1`, in assay [2], the Potency entry is “inactive”.
Regarding `C=C1c2c(Cl)ccc(O)c2C(O)=C2C(=O)[C@]3(O)C(O)=C(C(N)=O)C(=O)[C@@H](N(C)C)[C@@H]3[C@@H](O)[C@H]12`, the activity, negative = cell killing in assay [1] (at 20 µM (top of the series), tumour line C) was 3.1%; in assay [1] (setting [8]) it was -28.3%. In addition, in assay [2], the Potency result was “inactive”.
Take `CCN(CC)CCOc1ccc2nc(N(C)C)sc2c1`: in assay [2], the Potency entry is “inactive”.
On the same count and under the same terms, the same measure for `CN(C)CCC=C1c2ccccc2C(C)(C)c2ccccc21`: 17.8 µM (active).
As to `CC(=C\c1ccccc1)/C=C1/SC(=S)N(CC(=O)O)C1=O`, the activity, negative = cell killing was -25% in assay [1] (setting [6]) and -14.3% in assay [1] (setting [7]). Also, the Potency result in assay [2] is “inactive”.
As for `COc1ccccc1N1CCN(CCCC(=O)c2ccc(F)cc2)CC1`, the activity, negative = cell killing in assay [1] (setting [5]) is -16%. Besides, the Potency in assay [1] (tumour line A) is 10 µM (active). Further, the Potency result in assay [2] is “inactive”.
As for `CCN(CC)CCCC(C)Nc1cc(/C=C/c2ccccc2Cl)nc2cc(Cl)ccc12` (stereo not drawn), in assay [2], the Potency entry is “inactive”.
Still for that read-out and setting: the same measure for `CN=C1C=CC(=C(c2ccc(N(C)C)cc2)c2ccc(N(C)C)cc2)C=C1`: 11.2 µM (active); for `CCCCCCCCCCCCCCCCOCCOCCOCCOCCOCCOCCOCCOCCOCCOCCOCCOCCOCCOCCOCCOCCOCCOCCOCCOCCO`: 3.16 µM (active).
Still for that read-out and setting: the same measure for `COc1ccc2c(c1)OC(C)(C)C(c1ccccc1)C2c1ccc(OCCN2CCCC2)cc1` (stereo not drawn): 35.5 µM (active).
Regarding `CNC(C)CCC=C(C)C` (stereo not drawn), the activity, negative = cell killing in assay [1] (setting [5]) was -23.7%. In addition, the Potency in assay [1] (tumour line A) is 11.2 µM (active). Moreover, the Potency result in assay [2] was “inactive”.
Take `C=C1[C@@H]2CC[C@@H](C2)C1(C)C`: the results for the activity, negative = cell killing in assay [1] (setting [5]) and in assay [1] (setting [6]) were -1.58% and -22%, respectively. Also, in assay [2], the Potency entry was “inactive”.
With `O=C(CCCN1CCN2CCCC2C1)c1ccc(F)cc1` (stereo not drawn), the Potency entry in assay [2] was “inactive”.
For the molecule `CNC(=O)C[C@@H](N)C(=O)N[C@@H](C(=O)N[C@@H]1C(=O)N2[C@@H]1SC(C)(C)[C@@H]2C(=O)O)c1ccc(O)cc1`, the activity, negative = cell killing in assay [1] (setting [5]) was -11.1%; in assay [1] (setting [7]), -11.3%. Moreover, the Potency entry in assay [2] was “inactive”.
As to `C=C[C@]1(C)C[C@@H](OC(=O)CSCCN(CC)CC)[C@]2(C)[C@H](C)CC[C@]3(CCC(=O)[C@H]32)[C@@H](C)[C@@H]1O`, the activity, negative = cell killing in assay [1] (setting [5]) was -23.5%. Besides, the Potency in assay [1] (tumour line A) was 7.94 µM (active). Besides, in assay [2], the Potency result is “inactive”.
For `O=C(c1cc2ccccc2o1)N1CCN(Cc2ccccc2)CC1`, in that order: -15.4%, 11.2 µM (active) and “inactive”.
For the molecule `OCCN1CCN(CC/C=C2/c3ccccc3Sc3ccc(Cl)cc32)CC1`, the activity, negative = cell killing in assay [1] (at 21.2 µM (top of the series), tumour line B) was -19.4%; in assay [1] (setting [8]) it was -24.9%. For the same molecule, the Potency entry in assay [2] was “inactive”.
Take `CC[C@@H](C(=O)[C@@H](C)[C@@H](O)[C@H](C)[C@@H]1O[C@@H]([C@@H](CC)C(=O)O)CC[C@@H]1C)[C@H]1O[C@]2(C=C[C@@H](O)[C@]3(CC[C@@](C)([C@H]4CC[C@](O)(CC)[C@H](C)O4)O3)O2)[C@H](C)C[C@@H]1C`: the Potency in assay [2] was 7.94 µM (active).
The same measure, in the same setting: for `CCOc1cc(-c2nccc3cc(OC)c(OC)cc23)cc(OCC)c1OCC` the value was “inactive”; for `CC1=CC(=C(c2ccc(N)cc2)c2ccc(N)cc2)C=CC1=N`, 3.16 µM (active); for `CN(C)C(=O)CCSC(SCCC(=O)O)c1cccc(/C=C/c2ccc3ccc(Cl)cc3n2)c1` (stereo not drawn), 17.8 µM (active).
Take `CC[C@@]1([C@@H]2O[C@@H]([C@H]3O[C@@](O)(CO)[C@H](C)C[C@@H]3C)C[C@@H]2C)CC[C@H]([C@]2(C)CC[C@]3(C[C@H](O)[C@@H](C)[C@@H]([C@@H](C)[C@@H](OC)[C@H](C)C(=O)O)O3)O2)O1` (stereo in doubt): the Potency in assay [2] is 14.1 µM (active).
In the case of `Cc1cc(-c2ccc(N=Nc3ccc4c(S(=O)(=O)O)cc(S(=O)(=O)O)c(N)c4c3O)c(C)c2)ccc1N=Nc1ccc2c(S(=O)(=O)O)cc(S(=O)(=O)O)c(N)c2c1O`, the Potency in assay [2] was 17.8 µM (active).
For `O=c1n(CC2CO2)c(=O)n(CC2CO2)c(=O)n1CC1CO1` (stereo not drawn), the max response in assay [3] is -7.41% and -4.4%. Moreover, in assay [4], the result was inactive.
